PubChem BioAssay (EPA / NIEHS)
Inconclusive results are not listed. Calls of active or inactive are those of the source. Rule for the calls, unless noted: active = hit-call score of the fitted dose curve at least 0.9, where 1 is the maximum; inactive = score below 0.9.

Assays:
[1] = ACEA_ER_80hr: ACEA Biosciences xCELLigence Real-Time Cell Analysis on Estrogen Receptor Agonism for Proliferation (AID 2282667; active = hit-call score of the fitted dose curve at least 0.9, where 1 is the maximum); conditions: T47D proliferation, impedance (xCELLigence), 80 h
Procedure, shortened: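 Estrogen-driven proliferation is captured as electrode impedance in T47D cells 80 h after compound addition. Test articles ran at 8 concentrations, 1:4 dilutions from 100 uM final, in two replicate plates.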

[2] = ATG_CRE_CIS: Attagene CIS-FACTORIAL HepG2 Assay for human cAMP Responsive Element (CRE) binding protein 3 (AID 2282926); conditions: HepG2 CRE cis-reporter, Attagene multiplexed mRNA; actives raise or lower the signal
Procedure, shortened: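 Liver-derived HepG2, transfected with a CRE-containing reporter panel, exposed 24 h; transcript levels sized and quantified by capillary electrophoresis of labelled amplicons; signal changes either way referenced to vehicle.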

[3] = target: CCAAT/enhancer-binding protein beta (Homo sapiens) (UniProt P17676); experiment: ATG_C_EBP_CIS: Attagene CIS-FACTORIAL HepG2 Assay for human CCAAT/Enhancer Binding Protein (C/EBP) beta (AID 2282927); conditions: HepG2 Attagene cis-factorial transcription factor reporter; actives raise or lower the signal
Procedure, shortened: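 Changes in reporter mRNA, rather than exogenous chimeric receptor activity, reflect native C/EBP signalling in transfected HepG2 cells dosed for 24 h; transcripts are detected by RT-PCR and capillary electrophoresis.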

[4] = ATG_CMV_CIS: Attagene CIS-FACTORIAL HepG2 Assay for human CMV (Internal Marker) (AID 2282928); conditions: HepG2 CMV promoter reporter, transcription factor profiling; actives raise or lower the signal;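 note: endpoint acts as a background internal control marker rather than a target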
Procedure, shortened: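 Reporter transcripts from transfected HepG2 cells are isolated after 24 h of chemical dosing, reverse-transcribed and amplified. Fragments labeled with 6-FAM are cut with HpaI and quantified by capillary electrophoresis; DMSO defines baseline.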

[5] = ATG_DR4_LXR_CIS: Attagene CIS-FACTORIAL HepG2 Assay for human Liver X Receptor (LXR), DR4 submotif (AID 2282929); conditions: HepG2 Attagene DR4 cis-reporter, mRNA transcription; actives raise or lower the signal
Procedure, shortened: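 Total RNA from 24 h-treated, MRTU-transfected HepG2 cells underwent reverse transcription, PCR, fluorescent primer extension and restriction digestion before capillary electrophoresis. Both increases and decreases in reporter signal were fitted against DMSO.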

[6] = target: Aryl hydrocarbon receptor (Homo sapiens) (UniProt P35869); experiment: ATG_Ahr_CIS: Attagene CIS-FACTORIAL HepG2 Assay for human Aryl Hydrocarbon Receptor (Ahr) (AID 2282930); conditions: HepG2 AhR cis-factorial reporter transcription; actives raise or lower the signal
Procedure, shortened: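 HepG2, transient MRTU (cis) transfection, 24 h exposure. RNA → cDNA → PCR → 6-FAM primer extension → HpaI 2 h 37 C → CE. Fit: bidirectional, DMSO baseline.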

[7] = ATG_AP_1_CIS: Attagene CIS-FACTORIAL HepG2 Assay for human Activator Protein 1 (AP-1) (AID 2282931); conditions: HepG2 Attagene cis-factorial AP-1 reporter mRNA; actives raise or lower the signal
Procedure, shortened: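 HepG2, transient cis-reporter transfection; 24 h; readout RT-PCR/CE fluorescence; DMSO baseline, gain and loss fitted.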

[8] = target: Retinoic acid receptor alpha (Homo sapiens) (UniProt P10276); experiment: ATG_DR5_RAR_CIS: Attagene CIS-FACTORIAL HepG2 Assay for human Retinoic Acid Receptor Alpha (RARE), DR5 submotif (AID 2282934); conditions: HepG2 Attagene cis-factorial RARE DR5 reporter, mRNA; actives raise or lower the signal
Procedure, shortened: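 HepG2, transient cis-reporter transfection, 24 h exposure. mRNA readout: RT-PCR, FAM label, HpaI cut, capillary electrophoresis. DMSO baseline, gain/loss fitting.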

[9] = ATG_AP_2_CIS: Attagene CIS-FACTORIAL HepG2 Assay for human Activator Protein 2 (AP-2) (AID 2282932); conditions: HepG2 AP-2 cis-reporter, Attagene transcription factor profiling; actives raise or lower the signal
Procedure, shortened: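 Endogenous transcription factor activity is reported through transfected multiplex reporter constructs in HepG2, after 24 h of compound exposure. Transcripts were quantified by RT-PCR and capillary electrophoresis of fluorescent fragments. Bidirectional fit against DMSO.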

[10] = ATG_BRE_CIS: Attagene CIS-FACTORIAL HepG2 Assay for human Bone Morphogenetic Protein (BMP) Response Element (BRE) (AID 2282933); conditions: HepG2 BMP response element reporter, Attagene transcription factor profiling; actives raise or lower the signal
Procedure, shortened: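 HepG2 cells transiently transfected with multiplexed cis-element reporter units were dosed with chemical for 24 h. Reporter mRNA was measured by RT-PCR with fluorescent labelling, HpaI digestion and capillary electrophoresis; bidirectional fitting relative to DMSO.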

Measured: AC50

Sequence of CCAAT/enhancer-binding protein beta (Homo sapiens) (P17676 whole entry, looked up): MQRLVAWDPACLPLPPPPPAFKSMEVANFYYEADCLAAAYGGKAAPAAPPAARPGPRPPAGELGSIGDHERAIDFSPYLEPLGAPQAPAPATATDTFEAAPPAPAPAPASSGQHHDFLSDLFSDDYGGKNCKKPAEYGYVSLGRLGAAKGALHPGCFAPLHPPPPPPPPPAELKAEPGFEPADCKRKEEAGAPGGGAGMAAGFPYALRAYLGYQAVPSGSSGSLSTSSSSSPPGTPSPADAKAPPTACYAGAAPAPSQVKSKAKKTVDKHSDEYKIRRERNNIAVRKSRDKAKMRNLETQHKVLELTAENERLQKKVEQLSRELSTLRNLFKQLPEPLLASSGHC
Sequence of Retinoic acid receptor alpha (Homo sapiens) (P10276 whole entry, looked up): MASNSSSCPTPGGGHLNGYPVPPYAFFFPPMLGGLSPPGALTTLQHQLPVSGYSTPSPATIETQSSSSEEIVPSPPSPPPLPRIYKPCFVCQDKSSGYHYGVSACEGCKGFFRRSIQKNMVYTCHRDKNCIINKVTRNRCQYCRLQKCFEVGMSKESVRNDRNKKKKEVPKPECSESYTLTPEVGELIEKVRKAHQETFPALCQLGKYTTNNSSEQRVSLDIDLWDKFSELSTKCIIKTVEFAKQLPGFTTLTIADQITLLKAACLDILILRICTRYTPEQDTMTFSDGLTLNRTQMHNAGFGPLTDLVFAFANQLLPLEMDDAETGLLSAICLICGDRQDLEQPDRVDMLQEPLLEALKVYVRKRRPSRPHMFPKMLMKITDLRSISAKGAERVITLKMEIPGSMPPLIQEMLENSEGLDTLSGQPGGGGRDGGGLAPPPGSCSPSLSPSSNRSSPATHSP
Sequence of Aryl hydrocarbon receptor (Homo sapiens) (P35869 whole entry, looked up): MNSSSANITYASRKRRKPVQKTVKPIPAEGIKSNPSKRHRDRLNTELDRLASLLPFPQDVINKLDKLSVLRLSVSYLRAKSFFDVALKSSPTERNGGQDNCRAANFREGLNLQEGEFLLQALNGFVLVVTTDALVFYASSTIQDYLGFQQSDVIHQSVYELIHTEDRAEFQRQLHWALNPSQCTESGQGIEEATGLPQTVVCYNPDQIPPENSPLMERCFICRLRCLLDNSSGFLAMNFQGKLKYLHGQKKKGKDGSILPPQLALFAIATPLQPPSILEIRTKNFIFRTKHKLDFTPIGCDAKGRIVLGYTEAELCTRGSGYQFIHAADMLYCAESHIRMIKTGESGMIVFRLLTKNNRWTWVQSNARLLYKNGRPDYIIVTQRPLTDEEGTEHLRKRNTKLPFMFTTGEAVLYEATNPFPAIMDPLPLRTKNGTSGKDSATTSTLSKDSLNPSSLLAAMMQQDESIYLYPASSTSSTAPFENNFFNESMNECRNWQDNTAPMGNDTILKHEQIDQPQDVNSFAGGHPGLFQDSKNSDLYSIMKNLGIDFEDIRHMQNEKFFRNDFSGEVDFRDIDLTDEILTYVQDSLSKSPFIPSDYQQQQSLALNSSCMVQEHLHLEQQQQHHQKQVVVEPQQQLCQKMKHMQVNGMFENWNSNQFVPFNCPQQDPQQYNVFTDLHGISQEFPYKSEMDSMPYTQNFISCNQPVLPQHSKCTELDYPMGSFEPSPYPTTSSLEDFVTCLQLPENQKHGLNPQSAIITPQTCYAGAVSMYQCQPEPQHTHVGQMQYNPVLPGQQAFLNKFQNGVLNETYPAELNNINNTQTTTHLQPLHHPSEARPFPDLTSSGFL

Oc1c(Cl)cc(Cl)c(Cl)c1Cl
active: [1] 10.5 µM
not listed: [9] | [10]
inactive: all other assays above

CC1=CC(C)C(C=O)CC1 (stereo not drawn)
active: [6] 8.87 µM
not listed: [10]
inactive: all other assays above

CCN1CN(CC)CN(CC)C1
active: [2] 162 µM | [3] 175 µM | [4] 140 µM | [5] 139 µM
not listed: [7]
inactive: all other assays above

O=C(Cl)c1ccc(C(=O)Cl)cc1
not listed: [10]
inactive: all other assays above

Cc1c(C(=O)c2c[nH]n(C)c2=O)ccc(S(C)(=O)=O)c1C1=NOCC1
not listed: [7]
inactive: all other assays above

CCCCCC(=O)OCC
not listed: [9] | [10]
inactive: all other assays above

C=CC(=O)OCCCCCCOC(=O)C=C
active: [1] 10.5 µM | [4] 56.6 µM | [5] 49.7 µM | [10] 24.5 µM
not listed: [9]
inactive: all other assays above

CCCCCCCCCCCCCC(=O)OC(C)C
not listed: [9]
inactive: all other assays above

CC1=CC=C(C(C)C)CC1
not listed: [8] | [9]
inactive: all other assays above

C=C[Si](OCCOC)(OCCOC)OCCOC
not listed: [9]
inactive: all other assays above

CCc1cccc(CC)c1
not listed: [5]
inactive: all other assays above

CCC(C)N (stereo not drawn)
not listed: [6]
inactive: all other assays above

CCCCOCCOC(=O)COc1ccc(Cl)cc1Cl
active: [1] 10.8 µM
not listed: [5]
inactive: all other assays above

Cc1ccc(S(=O)(=O)N=C=O)cc1
not listed: [7] | [9]
inactive: all other assays above

O=C(O)CCC(=O)O
not listed: [6] | [7]
inactive: all other assays above

C=CC(=O)NCOCCCC
not listed: [6] | [7] | [10]
inactive: all other assays above

CCCCC(C=O)CC (stereo not drawn)
not listed: [6] | [7]
inactive: all other assays above

CC12CCC(CC1)C(C)(C)O2
not listed: [6]
inactive: all other assays above

CCOc1ccc(NC(N)=O)cc1
not listed: [5]
inactive: all other assays above
